From PubChem
ELG1 repair inh = qHTS screen for small molecules that inhibit ELG1-dependent DNA repair in human embryonic kidney (HEK293T) cells expressing luciferase-tagged ELG1; actives 2.3% (n = 330,000); Potency, µM (titrated, usually from 46.1 µM), without a hit: top-dose activity change, negative = inhibition, usual class: inhibitors; AID 504467, 2011; HEK293T ELG1-luciferase reporter, luminescence, 16 h; DNA damage induced by 5-fluorouridine; also: % is scaled to controls: 0 for no effect and ±100 for the full control effect; nearly all actives have a fitted effect of over 55% in size
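Reporter activity after DNA damage by 5-fluorouridine is monitored. Compound-treated cells incubate 16 hr at 37 °C, then ONE-Glo is added for 30 min before luminescence reading.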
FLuc modulator = qHTS profiling assay for firefly luciferase inhibitor/activator using purifed enzyme and Km concentrations of substrates (counterscreen for miR-21 project); purified FLuc, Km substrates, luminescence inhibition; Potency, µM (top dose mostly 57.5 µM), for inactives: top-dose activity change, negative = inhibition, usual class: inhibitors; actives 6.9% (n = 360,000); AID 588342, 2011;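 also: plate controls were vehicle for no effect and reference inhibitor for full effect; nearly all actives have a fitted effect of over 55% in size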
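Purified P. pyralis luciferase, 10 nM final, with Km-level 10 uM D-luciferin and 10 uM ATP in 50 mM Tris acetate pH 7.5, 10 mM Mg acetate, 0.01% Tween-20, 0.05% BSA; 6-point qHTS titration about 60 µM downward; luminescence read.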
ELG1 genotox = qHTS screen for small molecules that induce genotoxicity in human embryonic kidney (HEK293T) cells expressing luciferase-tagged ELG1. HEK293T ELG1-luciferase reporter, luminescence, 16 h. Potency, µM (highest dose often 46 µM), without a hit: at the top dose activity change, positive = activation, usual class: activators. actives 1.3% (n = 330,000); also: % of control where 0% means no effect; nearly all actives have a fitted effect of over 60% in size
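After overnight (16 hr) compound treatment at 37 °C, ELG1-luciferase HEK293T cells were lysed with ONE-Glo; luminescence quantified 30 min later at room temperature.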
Rab9 promoter act = qHTS Assay for Rab9 Promoter Activators; actives 2.8% (n = 320,000); Huh7 Rab9 promoter-luciferase reporter, luminescence, 24 h; Potency, µM (doses to about 9.22 µM), inactives show at the highest dose activation, negative = inhibition, usual class: activators; AID 485297, 2010; also: % of control where 0% means no effect; nearly all actives have a fitted effect of over 60% in size
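Measured in stably transfected Huh7 cells bearing a Rab9 promoter–luciferase construct: 24 h compound treatment at 37 °C, followed by luminescence detection.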
NPC1 prom act = qHTS Assay for NPC1 Promoter Activators. Huh7 NPC1 promoter luciferase reporter, 24 h. Potency, µM (doses to about 9.22 µM), for the others: top-dose activation, hits mostly activators. actives 2.4% (n = 320,000). AID 485313, 2010; also: % of control where 0% means no effect; nearly all actives have a fitted effect of over 60% in size
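Readout is luciferase luminescence, reflecting NPC1 promoter activation in stably transfected Huh7 cells after 24 h compound exposure at 37 °C in reduced-serum medium with 10% FBS.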
SMN2 splice up = qHTS Assay for Enhancers of SMN2 Splice Variant Expression; actives 2.8% (n = 210,000); HEK293 SMN2-luciferase splicing reporter, luminescence, 30-36 h; Potency, µM (doses to about 46.1 µM), without a hit: at the top dose activity change, positive = activation, hits mostly activators; AID 1458, 2008; also: % of control where 0% means no effect; nearly all actives have a fitted effect of over 55% in size
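HEK293 cells carry an SMN2 […]–luciferase reporter in which exon 7 inclusion puts luciferase in frame. Cells were plated 10-12 h before compound addition, then incubated 30-36 h at 37C. ONE-Glo luminescence was read; sodium butyrate at 4.5 mM final served as control.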
ELG1 Luc conf = HTS assay for small molecules that inhibit ELG1-dependent DNA repair in human embryonic kidney (HEK293T) cells expressing luciferase-tagged ELG1: Hit Confirmation. actives 68% (n = 670). HEK293T ELG1-luciferase levels, luminescence; cells co-treated with 5-fluorouridine. shares compounds with ELG1 repair inh. AID 624248, 2012. Potency, µM (series often up to 46.1 µM), without a hit: top-dose activity change, negative = inhibition, most hits filed as inhibitors; also: % is scaled to controls: 0 for no effect and ±100 for the full control effect; nearly all actives have a fitted effect of over 55% in size
ELG1 MMS Luc = MMS-stimulated human ELG1 repair inhibition, confirmed. actives 53% (n = 670). HEK293T luciferase-tagged ELG1 level, MMS stimulated. shares compounds with ELG1 repair inh. Potency, µM (highest dose often 46.1 µM), inactives show at the highest dose activity change, negative = inhibition, hits mostly inhibitors; also: % is scaled to controls: 0 for no effect and ±100 for the full control effect; nearly all actives have a fitted effect of over 60% in size
ELG1 5FU viab = qHTS screen for small molecules that inhibit ELG1-dependent DNA repair: Hit Confirmation with 5FU Viability; cell viability with 5-FU, ELG1-dependent repair; 670 tested, under 10 active; AID 624250, 2012; Potency, µM (titrated, usually from 46.1 µM), for the others: top-dose activity change, negative = viability loss, actives largely listed as cytotoxic; shares compounds with ELG1 repair inh;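 also: ELG1-luc HEK293T cells cotreated with 5-fluorouridine at 10 µM final; viability measured 16 h after compound addition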
ELG1 MMS cell = qHTS screen for small molecules that inhibit ELG1-dependent DNA repair: Hit Confirmation with MMS Viability | shares compounds with ELG1 repair inh | Cell viability with MMS, ELG1-dependent DNA repair | Potency, µM (doses to about 46.1 µM), for inactives: at the top dose activity change, negative = viability loss, most hits filed as cytotoxic | actives 33% (n = 670) | AID 624251, 2012;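 also: ELG1-luc HEK293T cells co-treated with 10 µM MMS; viability read 16 h after compound addition; % is scaled to controls: 0 for no effect and ±100 for the full control effect; nearly all actives have a fitted effect of over 60% in size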
ELG1 unstim viab = qHTS screen for small molecules that inhibit ELG1-dependent DNA repair: Hit Confirmation with Unstimulated Viability Assay; shares compounds with ELG1 repair inh; cell viability counter-screen, unstimulated, luminescence; Potency, µM (doses to about 45.9 µM), for inactives: top-dose activity change, negative = loss of viability, actives largely listed as cytotoxic; actives 8% (n = 900); AID 624252, 2012;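 also: compound exposure lasted 16 hours before reading; % is scaled to controls: 0 for no effect and ±100 for the full control effect; nearly all actives have a fitted effect of over 55% in size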
Active calls of the source: *; ? = inconclusive; / = no result given. A selection: hits, their analogues and other compounds. The true share with any hit is near 9.4%. Calls follow the shape of the dose curve; as a rule, active = well fitted curve in the direction sought with a large enough effect; inconclusive = small, poorly fitted or top-dose-only effect, or another doubt; inactive = no such curve, though single readings can be large; an effect the other way counts as inactive or inconclusive. Potency is read from the fitted curve at half-maximal effect.

SMILES	ELG1 repair inh	FLuc modulator	ELG1 genotox	Rab9 promoter act	NPC1 prom act	SMN2 splice up	ELG1 Luc conf	ELG1 MMS Luc	ELG1 5FU viab	ELG1 MMS cell	ELG1 unstim viab
COc1ccc(-c2oc(=O)c3cc(OC)c(OC)cc3c2/C=C/c2cccc([N+](=O)[O-])c2)cc1	1.64µM*	-1.2%	0.7%	-10.0%	-1.5%	/	?	21.8%	0.5%	?	-10.6%
CN=C1SC(CC(=O)Nc2ccccc2F)C(=O)N1/N=C/c1ccc(O)c(OC)c1 (centres undefined)	2.91µM*	-19.2%	-1.2%	-3.7%	7.8%	11.1%	14.1µM*	11.8%	?	-0.5%	?
[N-]=[N+]=Nc1nc2c(N)ncnc2n1C1OC(CO)C(O)C1O (centres undefined)	/	/	/	/	/	-44.4%	3.53µM*	3.97µM*	?	?	7.91µM*
Cc1ccccc1-c1nnc(SCC(=O)Nc2cccnc2Cl)o1	?	/	2.06µM*	/	/	/	/	/	/	/	25µM*
COc1cccc(CNC(=O)C2Cc3cc(S(=O)(=O)N4CCCCCC4)ccc3N2C(C)=O)c1 (centres undefined)	/	-3.3%	/	/	/	/	/	/	/	/	/
CC(C)(C)OC(=O)C[C@@H]1C/C=C\C[C@@H](CC(=O)N[C@H](CO)Cc2ccccc2)C(=O)N2CCC[C@H]2COC1=O	2.91µM*	/	-6.1%	/	/	/	?	?	-1.9%	-7.2%	?
COc1ccc([N+](=O)[O-])cc1NC(=O)c1cc(C)c(C)o1	12.6%	-0.3%	13.1%	10.4%	5.5%	-8.0%	/	/	/	/	/
